According to PubChem BioAssay (NCI):
This is part of a sample that, as a whole, favours compounds with a hit. Of some 83,000 tested, about 20% had one in any assay.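 Note: values are percent growth. 100 is the growth of untreated cells, values between 100 and 0 indicate rising inhibition; between -100 and 0 indicates cell death.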 Values without a mark were called inactive. Activity calls are given as the source filed them.

test system: KM12 colon; experiment: NCI-60 one-dose screen, 48 h (100 = growth as untreated, 0 = no growth, -100 = all killed); conditions: 10 µM unless noted
Procedure: Growth inhibition of the KM12 human tumor cell line is measured as a screen for anti-cancer activity. Cells are grown in 96 well plates and exposed to the test compound for 48 hours. Compounds are tested at a single concentration, which is 10^-5 M for most compounds. The reported endpoint is percent growth (GI% or GIPRCNT), where numbers from 0 - 100% represent growth inhibition, and numbers from -100% - 0 represent cell death. For example, a value of 40 represents 60% growth inhibition. A value of 0 means no net growth occurred over the course of the experiment. A value of -40 indicates 40% of cells at the beginning of the experiment died by the end of the experiment. A value of -100 means all cells are dead at the end of the experiment.
NCI-60 Human Tumor Cell Lines Screen was performed using the standard one-dose NCI protocol, which is described in more detail at https://dtp.cancer.gov/discovery_development/nci-60/default.htm.
Compounds with GIPRCNT values below 10 were considered active. Activity score was based on GIPRCNT using the following formula: […]
Score is 0 for GIPRCNT values of 100 or above, 50 for GIPRCNT values of 0, and 100 for GIPRCNT values of -100.

Row | SMILES | growth
1 | OC1Cc2ccccc2C1 | 98.5%
2 | CC1CC(C)S(=O)(=O)C1 (stereo not given) | 102%
3 | Cc1cc(NC(=O)c2ccccc2)c(Cl)cc1N | 106%
4 | CCOC(=O)CNC(=O)Sc1ccc(C(C)(C)C)cc1 | 102%
5 | Cc1c(-c2ccc(C3CCCCC3)cc2)nc2ccc(F)cc2c1C(=O)O | 32%
6 | CCOC(=O)c1c(C)[nH]c(C)c1C=O | 104%
7 | C=CC(=O)OC1CCC(C(C)(C)CC)CC1 (stereo not given) | 106%
8 | O=[N+]([O-])c1ccc2[nH]c(=S)n(/C=C(/c3ccc(Cl)cc3Cl)S(=O)(=O)Cc3ccc(Cl)cc3Cl)c2c1 | 108%
9 | O=Cc1ccc(O)c(O)c1 | 91.2%
10 | CCCCCC/C=C\CCCCCCCCCc1cc(O)cc(OC)c1O | 12.5%
11 | O=c1nc(Nc2cccc(Cl)c2)oc2cc(Cl)oc(=O)c12 | 81.7%
12 | CSc1cnc2ccccc2n1 | 101%
13 | COc1cc(C(=O)N2CCN(c3ccccc3)CC2)c2ccccc2n1 | 2.35% (active)
14 | CCC(/C=C\C(C)=O)CC | 105%
15 | Cc1ccc(C)c(CCO)c1 | 101%
16 | O=C1NCC2CCCC1C2 (stereo not given) | 107%
17 | Cc1ccc(NC(=S)N2CCOCC2)cc1C | 101%
18 | COc1ccc(C2CCCCC2=O)cc1 (stereo not given) | 112%
19 | C=CCC(OC(C)=O)c1ccc(C(C)C)cc1 (stereo not given) | 114%
20 | OC(CBr)CCBr (stereo not given) | 113%

Row | SMILES | growth
21 | CN(C)c1ccc2c(N(C)C)cc(N(C)C)nc2c1 | 78.3%
22 | O=C(Nc1cccc(Cl)c1)c1ccc(Cl)cc1Cl | 85.1%
23 | Cn1c(=O)c2[nH]c(CC(=O)O)nc2n(C)c1=O | 105%
24 | OCCNc1ccccc1 | 101%
25 | CCNc1ccc2ccccc2c1N=Nc1ccc(N=Nc2ccccc2)cc1 | 105%
26 | COc1cccc(N=CNc2cccc(OC)c2)c1 | 87.8%
27 | OCc1cccnc1 | 105%
28 | Cc1onc(-c2ccccc2Cl)c1C(=O)Cl | 119%
29 | Cc1cc2c(C(C)C)c(O)c(O)c(C=Nc3ccccc3[N+](=O)[O-])c2c(O)c1-c1c(C)cc2c(C(C)C)c(O)c(O)c(C=Nc3ccccc3[N+](=O)[O-])c2c1O | 47.7%
30 | CN(C)c1ccc2nc3ccc(=[N+](C)C)cc-3oc2c1 | 35.1%
31 | CC(=O)NC(CCC(=O)c1ccccc1)C(=O)O (stereo not given) | 103%
32 | C=CCc1cc(OC)c(O)c(OC)c1 | 104%
33 | N#CC1(O)CCCCC1 | 102%
34 | Cc1ccc(N2C(=O)c3cccc4c(N)c(S(=O)(=O)O)cc(c34)C2=O)cc1 | 99.3%
35 | Cc1cccc2ccccc12 | 106%
36 | Nc1ncnc(Nc2ccccc2)n1 | 120%
37 | CC(=O)OC/C(C)=C\CC(C)COC(C)=O (stereo not given) | 104%
38 | CC(C)(C)CC1(C)NC(=O)NC1=O (stereo not given) | 106%
39 | CCCCc1ccc2nc(NC(=O)OC)[nH]c2c1 | -12.2% (active)
40 | CC1CC2C3CCC4=CC(=O)CCC4(C)C3CCC2(C)C1(O)C(=O)CO (stereo not given) | 119%
